This is an account of results in PubChem BioAssay.

The structures appear in SMILES notation.

The target in the assay is NADPH oxidase 5 (Homo sapiens) (UniProt Q96PH1). Kind of assay: compounds shifting NOX5 Amplex Red fluorescence – cell-based, HEK293-NOX5, NOX inhibitor project, primary screen (AID 1161). Particulars: HEK293-NOX5, ionomycin, 45 min, higher = more signal.
NADPH oxidase 5 (Homo sapiens), sequence (Q96PH1 whole entry, looked up): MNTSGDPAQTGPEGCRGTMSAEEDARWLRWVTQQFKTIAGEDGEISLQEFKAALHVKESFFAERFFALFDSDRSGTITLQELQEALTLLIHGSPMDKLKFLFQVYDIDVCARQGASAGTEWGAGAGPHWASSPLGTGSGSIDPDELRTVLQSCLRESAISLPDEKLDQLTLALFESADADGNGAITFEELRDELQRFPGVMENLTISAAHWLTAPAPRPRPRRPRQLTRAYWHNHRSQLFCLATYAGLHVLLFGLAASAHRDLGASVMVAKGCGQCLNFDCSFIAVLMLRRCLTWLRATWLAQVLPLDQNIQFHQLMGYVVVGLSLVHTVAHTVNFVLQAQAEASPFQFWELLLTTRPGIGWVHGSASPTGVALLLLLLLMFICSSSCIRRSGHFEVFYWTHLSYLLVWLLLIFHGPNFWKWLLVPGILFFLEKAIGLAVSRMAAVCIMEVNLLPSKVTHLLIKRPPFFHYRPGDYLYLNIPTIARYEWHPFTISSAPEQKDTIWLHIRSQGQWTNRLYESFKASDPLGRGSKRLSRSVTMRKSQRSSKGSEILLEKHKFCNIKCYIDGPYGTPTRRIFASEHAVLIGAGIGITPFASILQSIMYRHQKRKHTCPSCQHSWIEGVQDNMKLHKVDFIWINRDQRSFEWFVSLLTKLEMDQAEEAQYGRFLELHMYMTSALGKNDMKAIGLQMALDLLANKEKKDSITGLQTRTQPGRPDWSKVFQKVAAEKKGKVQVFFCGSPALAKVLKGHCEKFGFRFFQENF
As for `COC(=O)[C@@]1(Cc2ccc(OC)cc2)[C@H]2c3cc(C(=O)N(C)C)n(Cc4ccc(C)o4)c3C[C@H]2CN1C(=O)c1ccccc1`, the z-score was -3.41.
Turning to `CCCCCN1CC=CC23O[C@@H]4/C=C\CCC(C)OC(=O)C4[C@H]2C(=O)N(C(CO)C(C)C)[C@@H]3C1=O` (stereo partly specified), the z-score was determined as 1.86.
Regarding `CCOC(=O)C[C@H]1[C@H](OC(=O)c2ccccc2-c2ccccc2)[C@@H](NC(=O)c2ccc3ccccc3n2)c2cc(OCCCO)ccc2N1C(=O)Cc1ccc(OC)cc1`, the z-score was found to be 0.76.
Under `O=C1OCCC/C=C\[C@H]2OC34C=CCN(c5ccc6ccccc6c5)C(=O)[C@H]3N(CCO)C(=O)[C@@H]4C12` (stereo partly specified) stands 1.81.
Under `O=C1N(Cc2ccccc2)c2ccccc2C[C@]12N=C(c1ccc(OCCCO)cc1)O[C@@H]2c1ccccc1` stands 0.0935; under `O[C@@H](Cc1ccccc1)[C@@H](/C=C/C1CC1)N(CC#Cc1ccccc1)Cc1ccccc1Br`, -0.586.
Under `O=C(C1N=C(c2ccc(OCCCO)cc2)N(c2ccccc2)O1)N1CCCCC1` (stereo unspecified) stands -0.404; under `CC(C)[Si]1(C(C)C)OCc2cc(-c3ccc(-c4ccc(Cl)c(Cl)c4)o3)nc(-c3ccccc3)c21`, 0.701.
Consider `COc1ccc([Si](C)(C)[C@@H]2[C@@H](CCO)O[C@]3(C(=O)N(Cc4ccccc4)c4ccc(NC(=O)[C@H](C)O)cc43)[C@H]2C)cc1`, for which the z-score is 1.8.
Under `COc1cc(NN2C(C(O)c3ccc(N(C)C)cc3)C=CC3C(=O)N(c4ccccc4)C(=O)C32)cc(OC)c1OC` (stereo unspecified) stands -4.75; under `Cn1cccc1C(O)C1C=CC2C(=O)N(c3ccccc3)C(=O)C2N1Nc1ccccc1` (stereo unspecified), -1.81.
